These results are taken from PubChem BioAssay (NCATS).

Results filed as inconclusive are left out. Calls of active or inactive are those of the source. The call rests on the fitted dose curve; in most records, active means well fitted inhibition curve with a large enough effect; inconclusive means small, poorly fitted or top-dose-only effect; inactive means flat fitted curve, though single readings scatter.
Potency means the concentration at half of the fitted maximal effect.

The test system of the first test is 7G8. Put plainly: qHTS profiling for inhibitors of Plasmodium falciparum proliferation (AID 504749). Further: nearly all actives have a fitted effect of over 60% in size.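 On activity, negative = inhibition: 0% = DMSO vehicle and full inhibition = artemisinin control.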 The conditions noted are these: P. falciparum in erythrocytes, SYBR Green DNA, 72 h; series mostly up to 28.7 µM; activity, negative = inhibition: at the top concentration. An outline of the steps: (§1)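 SYBR Green fluorescence (ex 485 nm, em 535 nm) reports parasite DNA after 72 h compound exposure of infected red cells at 0.3% parasitemia, 2.5% hematocrit; signal normalized to 0.29 uM artemisinin and vehicle wells.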
For orientation: Quantitative high-throughput screening tests each substance at several concentrations.
Turning to `C[N+](C)(C)CCOC(N)=O`, the “activity, negative = inhibition” value is -7.37% (inactive).

Turning to `C[N+](C)(C)CCCCCCCCCC[N+](C)(C)C`, the Potency was 5.01 µM (active).

As for `CN(C)CCCN1c2ccccc2Sc2ccccc21`, the Potency was 3.16 µM (active).

In the case of `CCn1ccnc1CC1COc2ccccc2O1` (stereo unspecified), the “activity, negative = inhibition” value is -22.5% (inactive).

Consider `Nc1c2c(nc3ccccc13)CCCC2O` (stereo unspecified), for which the “activity, negative = inhibition” value was -17.9% (inactive).

Regarding `CNC1(C)C2CCC(C2)C1(C)C` (stereo unspecified), the “activity, negative = inhibition” value is -11.2% (inactive).

Take `CSc1ccc(C(=O)c2[nH]c(=O)[nH]c2C)cc1`: the “activity, negative = inhibition” value was -1.74% (inactive).

Turning to `NC(=O)c1cn(Cc2c(F)cccc2F)nn1`, the “activity, negative = inhibition” value was 0.672% (inactive).

On to `CCN1CCC[C@H]1CNC(=O)c1c(O)c(Cl)cc(Cl)c1OC`, for which the “activity, negative = inhibition” value was -26.4% (inactive).

In the case of `CNCCC(Oc1ccccc1OC)c1ccccc1` (stereo unspecified), the Potency is 4.47 µM (active).

Consider `CN(C)CC/C=C1\c2ccccc2COc2ccccc21`, for which the Potency was 12.6 µM (active).

With `Nc1ncn([C@@H]2O[C@H](CO)[C@@H](O)[C@H]2O)c(=O)n1`, the “activity, negative = inhibition” value was 19.6% (inactive).

With `OCCN1CCN(CC/C=C2/c3ccccc3Sc3ccc(C(F)(F)F)cc32)CC1`, the Potency is 3.16 µM (active).

Regarding `NC(=O)c1ncn([C@@H]2O[C@H](CO)[C@@H](O)[C@H]2O)c1O`, the “activity, negative = inhibition” value is -2.9% (inactive).

Take `CC(N=C(NC#N)Nc1ccncc1)C(C)(C)C` (stereo unspecified): the “activity, negative = inhibition” value is -27.4% (inactive).

Regarding `Cc1cc(C)c(/C=C2\C(=O)Nc3ccccc32)[nH]1`, the “activity, negative = inhibition” value is -22.5% (inactive).

`CN(C)C(=O)Oc1cccc([N+](C)(C)C)c1`: the “activity, negative = inhibition” value is 4.7% (inactive).

On to `COCC(=O)O[C@]1(CCN(C)CCCc2nc3ccccc3[nH]2)CCc2cc(F)ccc2[C@@H]1C(C)C`, for which the Potency is 1.12 µM (active).

With `CC(=O)Oc1cc(C(C)C)c(OCCN(C)C)cc1C`, the “activity, negative = inhibition” value is -2.55% [at 12.8 µM] (inactive).

In the case of `CC(=O)[C@]1(O)Cc2c(O)c3c(c(O)c2[C@@H](O[C@H]2C[C@H](N)[C@H](O)[C@H](C)O2)C1)C(=O)c1ccccc1C3=O`, the Potency is 1.41 µM (active).

As to `CCN(CC)CCNC(=O)c1cc(S(C)(=O)=O)ccc1OC`, the “activity, negative = inhibition” value was 7.58% [at 12.8 µM] (inactive).

In the case of `NC(N)=NC(=O)Cc1c(Cl)cccc1Cl`, the Potency was 12.6 µM (active).

Turning to `CCN(CC)CCCN(c1ccccc1)C1Cc2ccccc2C1`, the Potency is 1.78 µM (active).

With `O=C(CCNNC(=O)c1ccncc1)NCc1ccccc1`, the “activity, negative = inhibition” value is -0.208% (inactive).

`O=C(O)CN(CCOCCOCCN(CC(=O)O)CC(=O)O)CC(=O)O`: the “activity, negative = inhibition” value was -6.39% (inactive).

`C[N+](C)(C)CCOC(=O)CCC(=O)OCC[N+](C)(C)C`: the “activity, negative = inhibition” value is -12.3% (inactive).

Consider `COC(=O)[C@H]1[C@H]2C[C@@H]3c4[nH]c5cc(OC)ccc5c4CCN3C[C@H]2C[C@@H](OC(=O)c2cc(OC)c(OC)c(OC)c2)[C@@H]1OC`, for which the Potency is 1.41 µM (active).

As for `Cc1scc2c1N(C(=O)CN1CCN(C)CC1)c1ccccc1NC2=O`, the “activity, negative = inhibition” value was -11.1% (inactive).

Another test relates to AA1029. Described as above. The following applies: P. falciparum in erythrocytes, SYBR Green DNA, 72 h; series mostly up to 28.7 µM; activity, negative = inhibition: at the top concentration. An outline of the steps: as §1
Regarding `C[N+](C)(C)CCOC(N)=O`, the “activity, negative = inhibition” value was 5.99% (inactive).

For the compound `C[N+](C)(C)CCCCCCCCCC[N+](C)(C)C`, the Potency was 5.62 µM (active).

Take `COc1ccc([C@@H]2Sc3ccccc3N(CCN(C)C)C(=O)[C@@H]2OC(C)=O)cc1`: the “activity, negative = inhibition” value was 12.8% (inactive).

Regarding `CN(C)CCCN1c2ccccc2Sc2ccccc21`, the Potency is 3.16 µM (active).

For `CCn1ccnc1CC1COc2ccccc2O1` (stereo unspecified), the “activity, negative = inhibition” value was -1.39% (inactive).

Take `Nc1c2c(nc3ccccc13)CCCC2O` (stereo unspecified): the “activity, negative = inhibition” value is -12.4% (inactive).

Regarding `CNC1(C)C2CCC(C2)C1(C)C` (stereo unspecified), the “activity, negative = inhibition” value is -2.56% (inactive).

As to `CSc1ccc(C(=O)c2[nH]c(=O)[nH]c2C)cc1`, the “activity, negative = inhibition” value is 0.0037% (inactive).

With `NC(=O)c1cn(Cc2c(F)cccc2F)nn1`, the “activity, negative = inhibition” value is 2.7% (inactive).

Take `CCN1CCC[C@H]1CNC(=O)c1c(O)c(Cl)cc(Cl)c1OC`: the “activity, negative = inhibition” value is -2.3% (inactive).

As to `CNCCC(Oc1ccccc1OC)c1ccccc1` (stereo unspecified), the Potency was 10 µM (active).

`CN(C)CC/C=C1\c2ccccc2COc2ccccc21`: the Potency is 8.91 µM (active).

For the compound `Nc1ncn([C@@H]2O[C@H](CO)[C@@H](O)[C@H]2O)c(=O)n1`, the “activity, negative = inhibition” value was 0.712% (inactive).

On to `OCCN1CCN(CC/C=C2/c3ccccc3Sc3ccc(C(F)(F)F)cc32)CC1`, for which the Potency is 8.91 µM (active).

For the compound `NC(=O)c1ncn([C@@H]2O[C@H](CO)[C@@H](O)[C@H]2O)c1O`, the “activity, negative = inhibition” value was 4.96% (inactive).

For the compound `CC(N=C(NC#N)Nc1ccncc1)C(C)(C)C` (stereo unspecified), the “activity, negative = inhibition” value is -1.45% (inactive).

Take `Cc1cc(C)c(/C=C2\C(=O)Nc3ccccc32)[nH]1`: the “activity, negative = inhibition” value was -11.3% (inactive).

Take `CN(C)C(=O)Oc1cccc([N+](C)(C)C)c1`: the “activity, negative = inhibition” value was 16.1% (inactive).

`COCC(=O)O[C@]1(CCN(C)CCCc2nc3ccccc3[nH]2)CCc2cc(F)ccc2[C@@H]1C(C)C`: the Potency was 0.794 µM (active).

Turning to `CC(=O)Oc1cc(C(C)C)c(OCCN(C)C)cc1C`, the “activity, negative = inhibition” value is 7.01% [at 12.8 µM] (inactive).

Turning to `CC(=O)[C@]1(O)Cc2c(O)c3c(c(O)c2[C@@H](O[C@H]2C[C@H](N)[C@H](O)[C@H](C)O2)C1)C(=O)c1ccccc1C3=O`, the Potency is 3.55 µM (active).

For the compound `CCN(CC)CCNC(=O)c1cc(S(C)(=O)=O)ccc1OC`, the “activity, negative = inhibition” value was 12.7% [at 12.8 µM] (inactive).

Take `CCN(CC)CCCN(c1ccccc1)C1Cc2ccccc2C1`: the Potency is 4.47 µM (active).

In the case of `O=C(CCNNC(=O)c1ccncc1)NCc1ccccc1`, the “activity, negative = inhibition” value was -2.6% (inactive).

Turning to `O=C(O)CN(CCOCCOCCN(CC(=O)O)CC(=O)O)CC(=O)O`, the “activity, negative = inhibition” value is 4.34% (inactive).

Turning to `C[N+](C)(C)CCOC(=O)CCC(=O)OCC[N+](C)(C)C`, the “activity, negative = inhibition” value is 2.72% (inactive).

With `COC(=O)[C@H]1[C@H]2C[C@@H]3c4[nH]c5cc(OC)ccc5c4CCN3C[C@H]2C[C@@H](OC(=O)c2cc(OC)c(OC)c(OC)c2)[C@@H]1OC`, the Potency was 8.91 µM (active).

As to `Cc1scc2c1N(C(=O)CN1CCN(C)CC1)c1ccccc1NC2=O`, the “activity, negative = inhibition” value is 2.82% (inactive).
